# Source: PubChem (The Scripps Research Institute Molecular Screening Center)
# Hits are enriched below; roughly 1.8% of the tested compounds scored in any of these assays.
# GSTO1 inh – inhibitors of recombinant GSTO1, primary screen, counter-screen for RBBP9 inhibitor project, biochemical, fluorescence polarization; activity-based probe fluorescence polarization; inhibition, % at 5.96 µM; AID 1974, 2009; Glutathione S-transferase omega-1 (Homo sapiens), P78417; 1.1% of 300,000 active;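 active = inhibition above the campaign mean inhibition plus 3 SD, cut at about 35% in these data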;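 note: 0% = GSTO1-1 with DMSO and 100% = wells lacking GSTO1-1 enzyme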
# Target sequence (P78417 whole entry, looked up): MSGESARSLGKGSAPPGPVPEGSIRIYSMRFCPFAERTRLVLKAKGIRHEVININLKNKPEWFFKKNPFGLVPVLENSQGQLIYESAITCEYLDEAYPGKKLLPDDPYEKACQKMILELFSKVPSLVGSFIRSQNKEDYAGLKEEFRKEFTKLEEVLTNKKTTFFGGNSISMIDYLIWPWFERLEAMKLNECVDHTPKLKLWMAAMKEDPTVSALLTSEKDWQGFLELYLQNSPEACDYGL
# Fam108B counter – mouse Fam108B serine hydrolase inhibitors, primary screen, counter-screen for RBBP9 inhibitor project, biochemical, fluorescence polarization; inhibition, % at 9.51 µM; 0.33% of 300,000 active; recombinant Fam108B, FP-Rh probe fluorescence polarization;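 active = inhibition above the screen mean inhibition plus 3 SD, computed separately per campaign, cut at about 18% in these data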;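 note: inhibitors lower polarization as less probe binds the enzyme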
# PAD4 inh – human PAD4 inhibitors, primary screen, biochemical, fluorescence polarization, 1536-well format; recombinant PAD4, RCA probe fluorescence polarization; Protein-arginine deiminase type-4 (Homo sapiens), Q9UM07; 0.41% of 330,000 active; inhibition, % at 6.36 µM; AID 485272, 2010;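 active = percent inhibition above a cutoff equal to the mean of all tested compounds plus 3 SD, cut at about 15% in these data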;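 note: 0% = PAD4 with RCA probe and DMSO and 100% = probe without PAD4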
# LYPLA1 inh – LYPLA1 inhibitors, primary screen, counter-screen for PME1 inhibitor project, biochemical, fluorescence polarization, FP-Rh probe ABPP; recombinant LYPLA1; inhibition, % at 5.9 µM; 0.16% of 320,000 active;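 active = inhibition above the mean of all tested compounds plus 3 SD, set per campaign, cut at about 14% in these data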;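 note: inhibitors block serine hydrolase probe labeling of LYPLA1 so polarization falls; 0% = enzyme with DMSO and 100% = wells lacking LYPLA1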
# Target sequence (O75608 whole entry, looked up): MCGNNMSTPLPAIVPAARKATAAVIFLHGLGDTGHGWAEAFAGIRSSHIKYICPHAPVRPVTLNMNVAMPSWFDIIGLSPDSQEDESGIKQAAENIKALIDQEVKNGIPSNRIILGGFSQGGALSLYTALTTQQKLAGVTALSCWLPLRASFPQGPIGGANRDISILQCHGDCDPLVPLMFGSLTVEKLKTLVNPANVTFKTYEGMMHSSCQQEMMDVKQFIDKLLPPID
# PME-1 primary – PME-1 inhibitors via competitive probe labeling, primary screen, biochemical, fluorescence polarization, FP-Rh probe, HTS. recombinant PME-1. AID 2130, 2009. inhibition, % at 5.9 µM. 0.53% of 320,000 active;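 active = inhibition above the campaign mean of all compounds plus 3 SD, cut at about 26% in these data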;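 note: competitive labeling of PME-1 active site by serine hydrolase directed probe; 0% = PME-1 with DMSO and 100% = wells lacking PME-1 enzyme; inhibitors block probe labeling so polarization falls and inhibition rises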
# LYPLA2 inh – LYPLA2 inhibitors, primary screen, counter-screen for PME1 inhibitor project, biochemical, fluorescence polarization, FP-Rh probe ABPP. inhibition, % at 5.9 µM. AID 2177, 2009. 0.38% of 320,000 active. Acyl-protein thioesterase 2 (Homo sapiens), O95372. recombinant LYPLA2;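 active = inhibition above the screen-wide mean plus 3 SD, limit set per campaign, cut at about 26% in these data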;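 note: 0% = LYPLA2 with DMSO and 100% = wells lacking LYPLA2 enzyme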
# PAD4 FP conf – human PAD4 inhibitors, confirmation, biochemical, fluorescence polarization. shares compounds with PAD4 inh. recombinant PAD4, RCA probe fluorescence polarization. inhibition, % at 6.36 µM. 28% of 1,200 active. AID 488796, 2010;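 active = mean inhibition across replicates above the hit cutoff set by the earlier primary screen, cut at about 15% in these data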;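 note: inhibitors block active-site labeling by the probe so polarization falls; 0% = PAD4 with probe and DMSO and 100% = probe without PAD4 enzyme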
# The depositor's hits bear a star; . = not tested or not shown.
SMILES,GSTO1 inh,Fam108B counter,PAD4 inh,LYPLA1 inh,PME-1 primary,LYPLA2 inh,PAD4 FP conf
Cc1onc(-c2ccccc2)c1C(=O)N/N=C/c1cn(C)c2ccccc12,-6.3,1.5,-3.5,0.9,-2.3,-2.3,.
O=C1CC(Nc2ccc(N3CCOCC3)cc2)C(=O)N1Cc1ccccc1 (centres undefined),31.9,0.1,35.5*,3.6,5.5,9.8,-1.1
NC(=S)N/N=C/c1ccccc1O,-15.6,-1.2,-6.6,0.6,-9.8,2.4,.
CCC(=O)Oc1ccc(C(=O)Nc2cccc(C(=O)NC(C)(C)C)c2)cc1,-3.8,-2.4,114.5*,-4.2,-3.8,-3.3,-3.2
COc1ccc(CC(=O)N2CCN=C2SC)cc1,7.9,-1.6,28.0*,-2.4,-3.3,6.3,4.1
Nn1c(SCC(=O)Nc2nc3ccccc3s2)nncc1=O,16.6,5.3,21.8*,-0.3,3.3,-3.7,38.7*
CCO/C(=C/c1sc2ccc(OC)cc2[n+]1CCCS(=O)(=O)[O-])CC,-5.1,4.5,19.4*,3.5,-4.5,10.4,4.8
Cc1ccc(-n2c(SCC(=O)Nc3cccc(S(=O)(=O)NC4=NCCCCC4)c3)nc3ccccc3c2=O)cc1C,-26.7,-16.6,-8.3,-14.5,-20.8,-27.9,.
CC(C)c1onc(C(=O)N2CCOCC2)c1[N+](=O)[O-],10.6,-0.3,-2.5,-1.4,0.9,-3.2,.
CCC(=O)N(Cc1cc(=O)[nH]c2ccccc12)c1cccc(C)c1,-3.8,-5.7,45.5*,1.9,10.2,12.3,33.0*
Cc1ncc(N=Nc2ccc(F)cc2)c(-c2ccc(Cl)cc2)n1,4.6,-3.7,18.4*,0.3,0.6,-5.3,0.7
CC(=O)NN1C(=O)c2ccc3c4c(ccc(c24)C1=O)C(=O)N(NC(C)=O)C3=O,37.5*,2.4,136.1*,2.9,-1.6,4.8,142.6*
CCOC(=O)Cc1nnc(NC(=O)CSc2nnc3c(n2)[nH]c2ccccc23)s1,10.9,-7.7,21.6*,-3.8,-18.3,-1.5,4.8
CC1(NC(=O)Cc2csc(-c3cccc(Cl)c3)n2)CCS(=O)(=O)C1 (centres undefined),.,.,21.1*,7.0,12.1,12.9,3.3
COC(=O)N/N=C1/C/C(=N\NC(=O)OC)c2ccccc21,17.2,-0.2,20.7*,-2.1,1.9,-3.7,1.9
Cn1c(=O)c2c(ncn2CC(=O)Nc2nc(-c3ccccc3Cl)cs2)n(C)c1=O,-1.6,1.4,90.0*,-1.3,10.3,12.9,2.3
CCOC(=O)CCN(Cc1sccc1C)S(=O)(=O)c1ccc(F)cc1,3.6,-5.8,-0.7,2.5,6.1,4.3,.
Cc1ccc(C)c(-n2nnnc2Sc2nnnn2-c2ccccc2)c1,-1.8,-1.2,18.2*,-0.7,-4.5,2.7,25.5*
COc1ccc(/C=C/C(=O)OCC(=O)c2c(N)n(C)c(=O)n(C)c2=O)c(OC)c1,6.3,-1.7,19.2*,3.3,5.0,7.3,3.5
CC1(C)Cc2c(c(N3CCOCC3)nc3sc4c(NCc5ccccc5)nnnc4c23)CS1,-8.2,-6.7,1.8,-2.7,-1.5,-4.6,.
CC(C)C(=O)N(c1ccc2oc(=O)sc2c1)S(=O)(=O)c1ccccc1,17.6,-2.1,23.7*,0.8,-5.2,2.9,2.8
COc1ccc(N(C(=O)c2ccco2)C(C(=O)NC2CCCCC2)c2cccs2)cc1OC (centres undefined),-0.4,2.3,-5.2,2.5,1.3,1.1,.
COc1ccccc1C1c2ccc3ccccc3c2Oc2ncn(CCN(C)C)c(=N)c21 (centres undefined),1.3,-2.9,18.6*,-3.3,-3.0,0.5,1.2
COC(=O)[C@@H]1C[C@]2(OC(=O)c3ccccc3)C=CC(=O)C[C@@H]2N1C(=O)OCc1ccccc1,5.7,-0.6,19.2*,-2.3,3.0,-0.9,21.9*
CC(C)N(Cc1cnn(C)c1)Cc1nc(-c2ccc(Cl)cc2)no1,0.2,-6.1,-3.9,3.3,0.9,4.3,.
SMILES,GSTO1 inh,Fam108B counter,PAD4 inh,LYPLA1 inh,PME-1 primary,LYPLA2 inh,PAD4 FP conf
CCOc1ccc(-c2nnc(SCC(=O)NC(C)(C)C)nc2-c2ccc(OCC)c(OC)c2)cc1OC,0.7,-7.5,2.2,0.8,0.9,10.1,.
CC(=C/c1ccco1)/C=N/N1CCN(c2ccccc2)CC1,1.0,0.1,20.2*,3.6,0.2,5.2,-7.3
O=C(O)c1ccccc1Sc1c([N+](=O)[O-])cc(C(F)(F)F)cc1[N+](=O)[O-],36.1*,4.9,45.0*,2.0,-2.0,1.1,25.8*
COCCn1c(SCC(=O)N2CCOCC2)nnc1-c1ccco1,1.5,-2.2,4.7,4.8,-5.3,3.5,.
CN(C)c1ccc(/C=N/NC(=O)Cn2nnc3ccccc32)cc1,1.4,5.0,14.9*,1.0,0.9,5.2,-0.5
COc1cc(/C=N/NC(=O)c2nc(C)cc(C)n2)ccc1O,-0.2,-0.7,2.4,1.4,-0.4,3.7,.
COc1ccccc1C(=O)Nc1onc(C)c1C#N,2.2,-1.8,-5.6,1.4,5.8,8.4,.
Cc1ccc(S(=O)(=O)/N=C(/Sc2ccccc2C(=O)O)c2ccccc2)cc1,4.8,3.4,17.6*,3.3,7.6,3.1,24.7*
Cc1csc(=Nc2ccccc2)n1Cc1ccco1,4.2,1.8,-4.5,0.4,-10.0,1.0,.
Cc1cccc(C)c1NC(=O)COC(=O)c1ccccc1Nc1ccccc1,-5.8,-3.0,-3.9,-3.3,-3.3,-7.0,.
Cc1ccc(C2=NN=C(NC(=O)CSc3nncn3C)SC2)cc1,7.5,3.3,67.1*,-2.4,-0.1,1.8,61.6*
CC1CCCCN1C(=O)c1ccc(NC(=O)c2ccccc2Cl)cc1 (centres undefined),-8.2,3.1,0.4,-1.5,-2.0,1.3,.
COc1cc(S(=O)(=O)Nc2ccc(C)cc2)ccc1N=Cc1c(C)[nH]n(-c2ccc(C)cc2)c1=O,3.7,-8.3,-4.6,-3.8,0.1,-1.6,.
COc1ccccc1N1CCN(C2CCCN(C(=O)CCn3cncn3)C2)CC1 (centres undefined),0.6,-1.6,-2.1,-1.5,8.9,-2.5,.
Cc1cc(C)nc(N/N=C/C2=C(N3CCOCC3)C(=C\c3ccc(Cl)cc3)/CC2)n1,3.2,5.5,-7.8,-1.5,3.3,-6.9,.
CCCCc1cc(=O)oc2cc(O)ccc12,-2.3,-0.8,24.4*,2.4,1.8,-2.5,4.4
CN(C)S(=O)(=O)c1cccc(NC(=O)c2cc(=O)[nH]c3ccccc23)c1,1.6,3.4,1.6,-1.8,11.0,2.0,.
O=C(CCc1nc2ccccc2s1)N1CCN(c2ccccc2)CC1,-2.7,4.0,1.2,-2.0,3.1,1.4,.
